IL-1B inflam inh = inflammasome signaling inhibition, IL-1 beta readout | THP-1 LPS/ATP IL-1B secretion, AlphaLISA, 16 h; active compounds read low | activity change, % at 57.5 µM | 4.7% of 360,000 active; in the data active = activity change below about -50%; inconclusive = mostly about -30% to -49%; note: % is set by controls: 0 for no effect and ±100 for the full control effect
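Secreted IL-1B measured by AlphaLISA bead assay after 16 h compound exposure of THP-1 cells; compounds (final up to 57.5 uM) added 1 h before LPS (250 ng/mL) and ATP (1.25 mM) stimulation; lower signal means less secretion.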
S2 tox = viability counter-screen for ATXN expression inhibitors; S2 cells (HEK-293 line with an ATXN2-luciferase reporter) viability, CellTiter-Fluor protease fluorescence, 24 h; Potency, µM (highest dose often 56.7 µM), usual class: cytotoxic; 0.49% of 400,000 active; AID 651635; note: potency is the fitted concentration of half-maximal effect; nearly all actives have a fitted effect of over 40% in size
ATXN2 expr inh = inhibitors of ATXN2 expression | HEK-293 ATXN2-luciferase reporter, luminescence, 24 h | Potency, µM (highest dose often 57 µM), without a hit: top-dose activity change, negative = inhibition, usual class: inhibitors | 0.72% of 360,000 active | AID 1745845; note: potency is the fitted concentration of half-maximal effect; % is set by controls: 0 for no effect and ±100 for the full control effect; nearly all actives have a fitted effect of over 55% in size
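qHTS (up to 57 uM final) was run with 24 h compound exposure of reporter cells at 37 °C. Each well was multiplexed: SteadyGlo luminescence measured ATXN2-luciferase expression after a fluorogenic Gly-Phe-AFC viability readout (25 uM final).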
PINK1 expr mod = PINK1 expression modulation | 0.2% of 410,000 active | Potency, µM (highest dose often 76.6 µM), inactives show top-dose activation (PINK1 increase), hits mostly activators | AID 624263 | PINK1 immunofluorescence, high-content cytometry, 24 h; active = well fitted activation curve with a large enough effect; inconclusive = small, poorly fitted or top-dose-only effect; cell line not stated here; note: potency is the fitted concentration of half-maximal effect; % of control where 0% means no effect; nearly all actives have a fitted effect of over 65% in size
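Fluorescence from anti-PINK1 antibody, together with nuclear and cell stains, was scanned on a laser-scanning cytometer. Before staining, stable-line cells were incubated 24 hours with compounds at 5 concentrations; primary antibody 12 h at 10 degrees C.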
SW480 rerep = inducers of DNA re-replication in SW480 colon cancer cells. SW480 DNA re-replication, Hoechst DNA content imaging, 48 h. 1.8% of 340,000 active. AID 624297. Potency, µM (titrated, usually from 46.1 µM), for inactives: at the highest dose re-replication activation, most hits filed as activators; note: potency is the fitted concentration of half-maximal effect; % of control where 0% means no effect; nearly all actives have a fitted effect of over 55% in size
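Treated cells incubate 48 hr (37 C, 5% CO2), are stained 40 min with Hoechst, and nuclear fluorescence is enumerated; a rise in nuclei with high DNA signal marks re-replication.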
MCF10A rereplic = induces DNA re-replication in MCF 10a normal breast cells. MCF 10A DNA re-replication, Hoechst nuclear intensity, 48 h. Potency, µM (titrated, usually from 46.1 µM), without a hit: at the top dose activity, positive = re-replication, usual class: activators. 2.9% of 350,000 active. AID 624296; note: potency is the fitted concentration of half-maximal effect; % of control where 0% means no effect; nearly all actives have a fitted effect of over 50% in size
* marks the source's active call; other numbers are inactive results; i = inactive; u = inconclusive; x = no result given; [ ] = dose if it differs, or a comment. Compounds with a hit are over-represented: about 7.1% of the library has one in this group of screens. Unless noted, calls come from the whole dose curve; as a rule, active = well fitted curve in the direction sought with a large enough effect; inconclusive = small, poorly fitted or top-dose-only effect, or another doubt; inactive = no such curve, though single readings can be large; an effect the other way counts as inactive or inconclusive.

SMILES | IL-1B inflam inh | S2 tox | ATXN2 expr inh | PINK1 expr mod | SW480 rerep | MCF10A rereplic
CC(C)CCNC(=O)c1ccc2c(c1)ncn2C1CCCC1 | -62* | i | x | 0% | 8% | 10%
Cc1ccc(OCC(=O)Nc2oc(-c3ccccc3)c(-c3ccccc3)c2C#N)cc1 | 0 | u | -12% | -1% | -1% | 16µM*
COc1ccc(C2=NN(C(=O)c3cccs3)C(O)(C(F)(F)F)C2)cc1 (configuration not stated) | -52* | u | -5% | 16% | -5% | 8%
CCn1c(COc2ccccc2C)nnc1SCC(=O)N1CCN(c2ccccc2)CC1 | -13 | u | 14µM* | -1%[38.3 µM] | 1% | -4%
COc1ccc(-c2nc(C#N)c(N3CCC(C)CC3)o2)cc1 | -52* | i | -3% | 1% | 23% | 17%
CCOc1ccc2nc(SCCNS(=O)(=O)c3ccccc3)sc2c1 | -68* | i | -16% | 5% | 2% | 10%
O=C(O)c1ccc(Nc2nc(-c3ccccc3)c3ccccc3n2)cc1 | 0 | x | -8% | 1% | 0% | 19%
CSc1ccc(CNC(=O)Cc2csc3ccccc23)cc1 | x | x | x | 0% | x | x
C=CC[C@H](CC(=O)N(CCO)Cc1ccccc1)C(=O)N[C@H](COC(=O)[C@@H](CC=C)CC(=O)OC(C)(C)C)c1ccccc1 | -64* | x | u | 2% | 4% | 5%
Cc1nc(Nc2ccccc2)c2oc3ccc(Cl)cc3c2n1 | -4 | i | 7% | 4% | 11% | u
N=c1c(C(=O)NCc2ccco2)cc2c(=O)n3ccccc3nc2n1CC1CCCO1 (configuration not stated) | 7 | i | -16% | -1% | u | u
CN(C)CC/C=C1/c2cc(F)ccc2CSc2ccc(F)cc21 | -14 | i | -11% | 4% | -40% | -7%
CC1=NN(C(=S)Nc2ccccc2)C(c2ccccc2)C1 (configuration not stated) | -6 | i | 1% | 2% | -1% | -4%
NCCC[C@H](N)C(=O)O | x | i | x | x | x | x
CCOc1ccc(C2C3=C(Nc4nc(N)[nH]c(=O)c42)c2ccccc2C3=O)cc1 (configuration not stated) | -14 | i | 8% | 3% | -7% | 0%
COc1ccc([N+](=O)[O-])cc1NCc1ccccc1C | -16 | i | -26% | 9%[38.3 µM] | u | 5.8µM*
Cc1cc(Nc2ccccc2)nc(-c2ccccc2O)n1 | -17 | u | 17% | 11% | 1% | u
CCS(=O)(=O)Nc1ccc(-c2cc(-c3ccccc3)c3cc(C)ccc3n2)cc1 | 0 | i | -8% | -2% | u | 15µM*
CN(Cc1ccon1)C(=O)c1cnn(-c2ncc3c(n2)-c2ccccc2CCC3)c1C1CC1 | x | i | x | 1% | x | x
O=[N+]([O-])c1ccc(N=Cc2ccc(Br)c([N+](=O)[O-])c2)cc1 | -99* | i | 16% | 16% | u | u
Cc1nc2c(=O)n(C)c(=O)n(C)c2nc1Cl | -99* | 30µM* | u | -3% | u | 1.8µM*
CN(C)CCNC(=O)c1coc(=O)c(Br)c1 | -10 | i | -5% | 4% | 2% | 22%
Cc1ccc(-n2c(-c3ccccc3)c[n+]3c2CCc2ccccc2-3)c(C)c1 | -99* | i | u | u | 26% | 22%
CCOc1ccccc1N1CC(C(=O)Nc2cc(S(=O)(=O)N3CCOCC3)ccc2OC(C)C)CC1=O (configuration not stated) | -26 | i | 7% | 3% | -25% | 7%
CC(C)(C)CC(=O)Nc1nnc(C(F)(F)F)s1 | 18 | i | 1% | 3% | 8% | -1%
SMILES | IL-1B inflam inh | S2 tox | ATXN2 expr inh | PINK1 expr mod | SW480 rerep | MCF10A rereplic
S=C(Nc1ccc(Br)cc1)N1CCn2cccc2C1c1cccnc1 (configuration not stated) | -65* | i | -23% | 0% | -9% | -4%
N#C/C(=C\c1ccc(N2CCOCC2)c([N+](=O)[O-])c1)c1nc2ccccc2[nH]1 | -104* | i | 15% | -2% | -42% | 10%
COc1ccc2cc1Oc1cc3c(cc1OC)CC[N+](C)(C)C3Cc1ccc(cc1)Oc1c(OC)c(OC)cc3c1C(C2)[N+](C)(C)CC3 (configuration not stated) | x | x | x | x | 0% | 2%
COc1ccccc1NC(=O)c1ccc(COc2ccccc2OC)o1 | -2 | i | -2% | -3%[38.3 µM] | 8% | -7%
Cc1[nH]c2ccc(C(=O)NC3CCCC3)cc2c1C | 0 | i | 16% | -1% | 2.6µM* | 6%
COc1ccc(N2C(=O)CC(NNC(=O)c3cc(C)oc3C)C2=O)cc1 (configuration not stated) | -3 | i | -18% | 2% | 6% | 2.6µM*
CCOc1ccccc1NC(=O)c1nn(-c2ccc(C)cc2)c(=O)n(C)c1=O | x | i | 4% | 1% | x | x
O=C(c1cccc(S(=O)(=O)N2CCOCC2)c1)N(Cc1ccc(F)cc1)Cc1ccco1 | 14 | i | -23% | 4% | -9% | 2.1µM*
CCc1ccc(S(=O)(=O)NCc2nc3cccnc3n2Cc2ccccc2Cl)cc1 | x | x | x | 0% | x | x
NNC(=O)/C(=N/Nc1ccccc1)S(=O)(=O)c1ccc(Cl)cc1 | 45 | u | 14µM* | -2% | u | u
O=C(CCCl)Nc1cccc2cccnc12 | x | x | x | 9% | x | x
COc1ccccc1-c1nnc(Sc2nc([N+](=O)[O-])nn2C)o1 | -100* | x | 10µM* | -5%[38.3 µM] | u | 9.2µM*
O=c1[nH]c(/C=C/c2ccc(Br)cc2)nc2ccccc12 | -8 | i | 39% | 4% | -6% | u
O=C(NCc1ccco1)c1ccc2c(c1)N(Cc1ccccc1F)C(=O)c1ccccc1S2(=O)=O | x | x | x | 1% | x | x
CCCN1CCCc2cc(CN(CCCN3CCOCC3)C(=O)Nc3ccc(Cl)c(Cl)c3)ccc21 | x | 10µM* | 0% | u | x | x
N#CC1=C(SCc2ccccc2)NC(=O)CC1c1cccc(O)c1 (configuration not stated) | -54* | i | 1% | x | -4% | -5%
COc1ccc(CCNC(=O)c2cc3c(=O)n4ccccc4nc3n(CC3CCCO3)c2=N)cc1OC (configuration not stated) | -14 | i | 6% | 0% | -5% | -35%
COc1ccc(/C=C2\SC(=Nc3ccccc3OC)NC2=O)cc1 | u | i | -20% | 2% | u | 3.3µM*

Screening data: PubChem, National Center for Advancing Translational Sciences (NCATS)
